Test results as given in PubChem BioAssay AID588354 (The Scripps Research Institute Molecular Screening Center, 2011).
Screen size: about 360,000 compounds; about 430 (0.12%) were called active. Shown is part of a subset that was picked to be rich in actives. Values without a mark were called inactive.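 How the source made its calls: active means inhibition above the campaign mean plus 3 SD, with each screening campaign given its own cutoff (cut at about 60% in these data); inactive means the rest.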

biological target: Nuclear receptor coactivator 1 (Homo sapiens) (UniProt Q15788); test: SRC1 coactivator transcriptional activity inhibitors, primary screen, cell-based, luminescence (AID 588354); conditions: HEK293 GAL4-SRC1 luciferase reporter, at 3.6 µM, active compounds read high;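 further: 0% = DMSO treated cells and 100% = gossypol at 36 µM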
Sequence (Q15788 whole entry, looked up, the tested form may be a part): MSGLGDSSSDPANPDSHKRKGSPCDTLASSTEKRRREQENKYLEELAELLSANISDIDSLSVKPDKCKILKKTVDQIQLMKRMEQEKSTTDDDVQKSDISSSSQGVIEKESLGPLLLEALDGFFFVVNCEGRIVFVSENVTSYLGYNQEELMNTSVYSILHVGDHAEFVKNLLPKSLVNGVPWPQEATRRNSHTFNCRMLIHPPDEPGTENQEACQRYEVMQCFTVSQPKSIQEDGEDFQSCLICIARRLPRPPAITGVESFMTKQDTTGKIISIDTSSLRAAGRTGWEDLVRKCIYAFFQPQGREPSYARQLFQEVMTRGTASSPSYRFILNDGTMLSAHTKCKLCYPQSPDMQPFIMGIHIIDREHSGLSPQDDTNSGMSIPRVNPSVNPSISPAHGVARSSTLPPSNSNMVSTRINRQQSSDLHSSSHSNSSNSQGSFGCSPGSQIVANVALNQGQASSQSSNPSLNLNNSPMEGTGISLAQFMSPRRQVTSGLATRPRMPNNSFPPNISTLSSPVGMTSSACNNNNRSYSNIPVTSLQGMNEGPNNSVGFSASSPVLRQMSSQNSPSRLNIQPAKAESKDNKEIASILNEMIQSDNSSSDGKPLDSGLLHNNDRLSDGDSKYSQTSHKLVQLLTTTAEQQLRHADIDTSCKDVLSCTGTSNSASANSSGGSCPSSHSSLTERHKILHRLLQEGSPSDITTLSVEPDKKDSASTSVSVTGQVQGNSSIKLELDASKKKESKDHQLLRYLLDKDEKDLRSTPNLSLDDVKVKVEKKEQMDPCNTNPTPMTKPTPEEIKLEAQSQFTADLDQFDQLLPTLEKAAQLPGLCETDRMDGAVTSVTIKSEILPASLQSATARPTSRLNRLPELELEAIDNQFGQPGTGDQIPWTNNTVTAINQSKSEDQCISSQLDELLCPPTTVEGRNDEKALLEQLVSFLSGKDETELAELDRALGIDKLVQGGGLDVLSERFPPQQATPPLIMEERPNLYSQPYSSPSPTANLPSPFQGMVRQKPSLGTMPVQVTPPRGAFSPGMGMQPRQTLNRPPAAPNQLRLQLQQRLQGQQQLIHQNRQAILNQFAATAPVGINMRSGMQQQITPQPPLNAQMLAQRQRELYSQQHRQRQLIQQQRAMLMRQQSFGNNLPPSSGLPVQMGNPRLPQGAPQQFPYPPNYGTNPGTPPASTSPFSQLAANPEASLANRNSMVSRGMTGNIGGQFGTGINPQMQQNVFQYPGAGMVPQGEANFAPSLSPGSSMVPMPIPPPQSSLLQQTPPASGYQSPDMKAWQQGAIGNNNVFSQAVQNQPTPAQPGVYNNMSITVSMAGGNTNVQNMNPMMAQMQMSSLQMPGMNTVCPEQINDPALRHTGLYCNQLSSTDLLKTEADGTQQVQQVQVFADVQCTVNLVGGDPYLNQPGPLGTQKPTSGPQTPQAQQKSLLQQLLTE

| Compound | inhibition |
| --- | --- |
| Cc1ccccc1NC(=O)COC(=O)c1cc(C)n(C2CC2)c1C | -22.1% |
| O=C(COc1ccc2ccccc2c1)N1CCN(Cc2ccncc2)CC1 | -6.36% |
| N[C@@H](Cc1c[nH]c2ccccc12)c1nnc(SCc2c(F)cccc2Cl)o1 | -58.9% |
| COC(=O)C1=C(c2ccc(Cl)c(C(F)(F)F)c2)C[C@@H]2CC[C@H]1N2C(=O)NC(C)C | 1.75% |
| CCOC(=O)CC(SP1(=S)OCC2(CCCCO2)C(C2CCCCO2)O1)C(=O)OCC (stereo not given) | -3.46% |
| CCC1(C)CC(CCNCc2ccc(N(C)C)cc2)(c2ccc(F)cc2)CCO1 (stereo not given) | -23.1% |
| Cc1cccc(-n2c(C)nc3cc(C(=O)N4CCC5(CC4)OCCO5)ccc32)c1 | 7.63% |
| COC1C(O)C(C)OC(OC2CCC3(C=O)C(CCC4C3CCC3(C)C(C5=CC(=O)OC5)CCC43O)C2)C1O (stereo not given) | 90.4% (active) |
| CC1CCC(N(C)C2CCN(C)CC2)CC1 (stereo not given) | 9.39% |
| CCC(C)(O)C(=O)OC1C(=O)OC2CC3C(C)=CC(=O)C(O)C3(C)C3C4(O)OCC23C1C(C)C4O (stereo not given) | 95.5% (active) |
| CNC(=O)N(C)c1nnc(C(C)(C)C)s1 | -3.52% |
| C[C@]12CC[C@H](O)C[C@H]1CC[C@@H]1C2CC[C@]2(C)[C@@H](C3=CC(=O)OC3)[C@@H](O)C[C@]12O (stereo not given in full) | 53.1% |
| Cn1cc(C(=O)OCC(=O)N2CCCC2)c2ccccc21 | -5.08% |
| CC(=O)OC1C2(CC3N4C(=O)C5(CO)SSC4(CC31O)C(=O)N5C)OC(C)C(C)(C)C2=O (stereo not given) | 23.6% |
| CCOc1ccc(-c2cc(C)[n+](CCN(CC)CC)c(-c3ccc(OCC)cc3)c2)cc1 | 62% (active) |
